BoNT-A LC inh2: inhibitors of Botulinum neurotoxin A light chain protease; multiplex microsphere protease substrate cleavage, flow cytometry; inhibition, % at 10 µM; 0.17% of 360,000 active; AID 588499
BoNT-F LC inh: blocks Botulinum neurotoxin F light chain protease | Multiplex microsphere protease cleavage assay, flow cytometry | inhibition, % at 10 µM | 0.22% of 360,000 active; in the data active means inhibition above about 35%, passing the limit was not always enough; inconclusive means no clear call, values can overlap the other calls
Mtb FBA inh: inhibitors of M. tuberculosis fructose-bisphosphate aldolase. purified M. tuberculosis FBA, fluorescence read-out. inhibition, % at 1 µM. 2.3% of 360,000 active. AID 588726; in the data active means inhibition above about 27%
Target sequence (P9WQA3 whole entry, looked up): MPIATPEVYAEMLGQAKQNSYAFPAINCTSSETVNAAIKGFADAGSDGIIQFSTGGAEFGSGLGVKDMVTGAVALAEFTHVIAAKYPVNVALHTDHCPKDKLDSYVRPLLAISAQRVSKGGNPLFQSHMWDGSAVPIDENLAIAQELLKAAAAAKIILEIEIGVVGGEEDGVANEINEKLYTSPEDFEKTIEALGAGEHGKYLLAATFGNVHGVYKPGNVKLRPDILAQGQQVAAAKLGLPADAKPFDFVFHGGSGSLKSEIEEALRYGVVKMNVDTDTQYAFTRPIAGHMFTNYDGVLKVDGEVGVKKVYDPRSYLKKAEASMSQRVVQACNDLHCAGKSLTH
GDH-TPI inh: counter-screen for M. tuberculosis FBA inhibitors: GDH-TPI coupled enzymes; inhibition, % at 4.8 µM; 1.2% of 360,000 active; GDH-TPI coupled enzyme counterscreen, NADH absorbance; in the data active means inhibition above about 30%
Anthrax LF prot: blocks Bacillus anthracis lethal factor protease | AID 588501 | P15917 | 0.12% of 360,000 active | multiplex microsphere protease cleavage assay, LF | inhibition, % at 10 µM
Bead autofluor: counter-screen for toxin protease inhibitors: compound fluorescence; compound autofluorescence counterscreen, microsphere flow cytometry; active compounds read high; fluorescence intensity (concentration not given with the values); 3.1% of 360,000 active; AID 624483; in the data active means fluorescence intensity above about 16000; inconclusive means no clear call, values can overlap the other calls
A number is an active result; – = inactive; ? = inconclusive; · = no result shown; + = active, no number. Only some compounds are listed: those with a hit (about 6.7% of all), similar ones and a draw of the others. Unless noted, no stated cut-off is given here; in the data, active means inhibition above about 30%; inconclusive means no clear call, values can overlap the other calls; inactive means below that.

SMILES	BoNT-A LC inh2	BoNT-F LC inh	Mtb FBA inh	GDH-TPI inh	Anthrax LF prot	Bead autofluor
CCOC(=O)C(NC(=O)NCc1ccc(F)cc1)(OCC)C(F)(F)F (stereo not drawn)	–	–	–	–	–	–
COc1cccc(NC(=S)Nc2cccc3ccccc23)c1	–	–	–	–	–	–
COc1ccc(OC)c2c1sc(=NC(=O)C1CC1)n2C	–	–	–	–	–	–
O=C1C=C(c2cc3ccccc3s2)CCC1	–	–	–	34	–	–
COCC(=O)NCc1ccc2c(c1)OCO2	–	–	–	–	–	22350
COc1ccc(S(=O)(=O)C(C#N)c2nc3ccccc3nc2N2CCCCC2)cc1 (stereo not drawn)	–	–	–	–	–	–
CC1CN(C2=NC(=O)/C(=C3/C(=O)N(Cc4ccc(F)cc4)c4ccccc43)S2)CC(C)O1 (stereo not drawn)	?	?	–	–	32	–
N#C/C(=C\c1ccccc1)C(=O)Nc1ccccn1	–	40	–	–	–	–
Cc1cc(C)n2c(NCc3ccccc3)c(CCc3ccccc3)nc2n1	–	–	·	·	–	–
COCCCN(C(=O)c1ccc(N2CCCC2=O)cc1)c1c(N)n(Cc2ccccc2)c(=O)[nH]c1=O	–	–	–	–	–	–
CN1CCNC(=O)C1CC(=O)O (stereo not drawn)	?	–	–	–	–	22031
Cc1nc(CN2CCN(S(=O)(=O)c3c(Cl)cc(Br)cc3Cl)CC2)cs1	–	–	–	–	–	–
Clc1ccccc1-c1nn2c(COc3ccccc3)nnc2s1	–	–	–	–	–	–
Cc1ccc(C)c(-n2nnnc2SCC(=O)NCCC2=CCCCC2)c1	–	–	–	–	–	16990
Fc1ccccc1/C=C1\CCCC2=C1Nc1nnnn1C2c1ccccc1F (stereo not drawn)	–	–	–	–	–	22685
O=C(Nn1cnnc1)c1cc2cc(Br)ccc2oc1=O	–	–	–	–	–	23909
Cc1ccc(NC(=O)CC(O)(C(F)(F)F)C(F)(F)F)cc1	?	–	–	–	–	22690
CCNS(=O)(=O)c1ccc(NS(C)(=O)=O)cc1	–	–	–	–	–	–
COc1ccc(C(=O)COC(=O)/C=C/c2ccccc2[N+](=O)[O-])cc1	–	–	–	–	–	–
C/C(=N/NC(=O)CNc1ccc(C)cc1)c1ccc(Br)s1	–	–	–	–	–	19958
COc1cc(OC)c(C(=O)/C=C/c2ccc(OCc3ccccc3)c(OC)c2)c(OC)c1	–	?	–	–	–	–
CCCCNc1nc(N(C)c2ccccc2)nc(-n2ccnc2)n1	–	–	–	–	–	23497
COC(=O)c1c(NC(=O)CSc2nnnn2-c2ccccc2)sc2c1CCC(C(C)(C)C)C2 (stereo not drawn)	–	–	–	–	–	23374
Cc1cccc(NC(=O)c2sc3nc(-c4ccc(F)cc4)cn3c2C)n1	?	–	–	–	–	19776
COc1ccccc1N1CCN(/N=C/c2cc(OC)c(O)c(OC)c2)CC1	–	–	–	–	–	–
SMILES	BoNT-A LC inh2	BoNT-F LC inh	Mtb FBA inh	GDH-TPI inh	Anthrax LF prot	Bead autofluor
CC1(C)Cc2c(c(N3CCOCC3)nc3sc(-c4ccc(C(=O)O)o4)c(N)c23)CO1	–	–	68.6	36.9	–	–
CC1CCN(C(=O)COC(=O)c2ccc(=O)n(Cc3ccccc3)n2)CC1	–	–	–	–	–	?
CCN(CC)c1ccc(/C=N/NC(=O)Cc2cccs2)c(O)c1	–	–	–	38	–	–
CC(C)c1ccccc1NC(=O)COC(=O)Cc1c[nH]c2ccccc12	–	–	–	–	–	–
CCOC(=O)CNC(=O)c1sc2ncnc(N3CCc4ccccc4C3)c2c1C	–	–	–	–	–	19828
Cc1ccc(-n2nc3c(c2NC(=O)c2ccc(Br)o2)CSC3)c(C)c1	–	–	–	–	–	–
O=S1(=O)CCN(C2CCCCCC2)CC1	–	–	–	–	–	–
CCOCCCn1c(SCC(=O)Nc2cccc(OC)c2)nc2ccccc2c1=O	–	–	–	–	–	–
COc1ccc(CN(CCCN2CCOCC2)C(=O)Nc2ccccc2)cc1OC	?	–	–	–	–	22584
Cc1ccccc1NC(=S)NC(=O)CCc1ccccc1	–	–	–	–	–	19923
COc1ccc(CCC(=O)NNC(=O)c2cc(Cl)ccc2OC)cc1OC	–	–	–	–	–	–
Cc1c(C)c2c(OCC(=O)NCC(O)c3ccccc3)cc3c(c2oc1=O)CCC(C)(C)O3 (stereo not drawn)	–	–	–	–	–	–
O=C(C1CCC1)N1CCc2cc(S(=O)(=O)N3CCCCC3)ccc21	–	–	–	–	–	–
Cc1ccccc1NC(=O)c1cnc2ccccn2c1=O	–	–	–	–	–	–
CN1C(=O)S/C(=C/c2cccnc2)C1=O	–	–	–	32	–	21884
C(CCN1CCOCC1)CN1CCOCC1	–	–	–	·	–	–
CC(=O)O[C@@H]1[C@H](OC(=O)CC(C)C)c2c(ccc3ccc(=O)oc23)OC1(C)C	–	–	–	–	–	–
O=C(Cn1nnc(-c2ccccc2)n1)N1CCN(c2ccc(F)cc2)CC1	–	–	–	–	–	–
COc1ccc(C(C)NC(=O)c2ccoc2C)cc1OC (stereo not drawn)	–	–	–	–	–	24236
CCCCn1nnnc1C(c1ccccc1)N1CCN(c2ccc(C(F)(F)F)cc2[N+](=O)[O-])CC1 (stereo not drawn)	–	–	·	·	–	–
COC(=O)c1ccc(C2C(C#N)=C(N)Oc3cc(C)n(C)c(=O)c32)cc1 (stereo not drawn)	–	–	–	–	–	–
Cc1cc(C)n2nc(CC(=O)NC3CCCCCC3)nc2n1	–	–	–	–	–	19846
CC1CCN(Cc2cc(=O)oc3cc(O)c(Cl)cc23)CC1	–	–	+	–	–	–
COc1ccc(/C=C/C(=O)Nc2cccc(S(=O)(=O)NC3=NCCCCC3)c2)cc1	–	–	–	50.6	–	–
Cc1ccc2c(c1)N(CC(=O)NC1CCCC1)C(=O)C(C)O2 (stereo not drawn)	–	–	–	–	–	–
SMILES	BoNT-A LC inh2	BoNT-F LC inh	Mtb FBA inh	GDH-TPI inh	Anthrax LF prot	Bead autofluor
CCN1C(c2ccccc2)=C(c2ccccc2)S/C1=C/C=C1\SC(=S)N(C)C1=O	141	–	–	–	41	–
O=C(c1ccco1)N1CCCN(C(=O)c2ccco2)CC1	–	–	–	–	–	23373
Oc1ccc(Cl)cc1CNc1nccs1	–	–	–	–	–	–
COc1cccc(-c2csc3nnc(SCC(=O)c4ccc(NC(C)=O)cc4)n23)c1	–	–	–	–	–	–
Cc1cc(C)nc(NC(=S)Nc2ccc(F)cc2F)c1	–	–	–	–	–	–
CC(NC(=O)c1cc2c(s1)CCCC2)C(C)(C)C (stereo not drawn)	–	–	–	–	–	16452
COCCn1c(SCC(=O)Nc2cccc(C(=O)OC)c2)nc2ccccc2c1=O	–	–	–	–	–	16194
COc1ccc(-c2nnc(N3CCCCC3)c3ccccc23)cc1	–	–	–	–	–	–
CC(C)CC(=O)N1CCC(O)(CS(=O)(=O)Cc2ccccc2Cl)CC1	?	–	–	–	–	21027
CCOc1ccc(-c2c(C(=O)N/N=C/c3sccc3C)nnn2-c2nonc2N)cc1	–	–	–	–	–	–
CN(C)c1ccc(CNn2cnnc2SCC(=O)NC(C)(C)C)cc1	–	–	–	–	–	–
